# Measured values published in ChEMBL document CHEMBL3988442, “University of Dundee, Small-Polar-MMV Screening Library” (2021).
# For some assays here: Results with a measured potency or affinity are listed apart.
# Columns and labels:
# Parameters in all cases: scale not given: direction of the effect not stated beside the values
# [1] = target: Protein translocase subunit SecA (Escherichia coli (strain K12)) (UniProt P10408); test: Assay to Identify E. coli SecA ATPase Inhibitors; type: functional; conditions: 30 µM
# Protein translocase subunit SecA (Escherichia coli (strain K12)), sequence (P10408 whole entry): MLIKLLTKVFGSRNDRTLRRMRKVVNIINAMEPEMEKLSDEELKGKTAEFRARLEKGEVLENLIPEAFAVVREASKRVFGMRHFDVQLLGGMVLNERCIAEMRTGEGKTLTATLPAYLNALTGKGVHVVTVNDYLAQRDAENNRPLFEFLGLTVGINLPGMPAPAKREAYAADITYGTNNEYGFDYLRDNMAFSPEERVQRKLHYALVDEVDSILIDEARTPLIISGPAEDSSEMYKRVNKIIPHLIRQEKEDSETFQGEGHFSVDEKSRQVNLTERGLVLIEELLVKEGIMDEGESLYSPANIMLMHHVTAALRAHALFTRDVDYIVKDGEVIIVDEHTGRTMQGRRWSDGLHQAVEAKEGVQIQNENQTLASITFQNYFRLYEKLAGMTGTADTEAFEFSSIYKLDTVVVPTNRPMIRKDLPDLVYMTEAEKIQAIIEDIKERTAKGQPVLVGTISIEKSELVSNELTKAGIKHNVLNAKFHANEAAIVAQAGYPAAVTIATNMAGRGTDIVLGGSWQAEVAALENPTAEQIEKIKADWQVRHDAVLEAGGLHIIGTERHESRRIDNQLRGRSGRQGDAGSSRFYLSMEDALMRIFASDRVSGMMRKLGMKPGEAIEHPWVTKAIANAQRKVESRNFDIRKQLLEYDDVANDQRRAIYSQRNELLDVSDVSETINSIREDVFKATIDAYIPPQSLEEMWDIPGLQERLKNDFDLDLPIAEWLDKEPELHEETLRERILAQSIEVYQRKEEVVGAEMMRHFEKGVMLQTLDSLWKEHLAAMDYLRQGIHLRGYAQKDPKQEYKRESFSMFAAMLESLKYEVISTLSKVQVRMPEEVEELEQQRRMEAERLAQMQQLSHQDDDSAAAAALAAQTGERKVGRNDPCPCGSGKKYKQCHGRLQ
# [2] = target: T1, Ubiquitin-activating enzyme e1, putative (Leishmania donovani (strain BPK282A1)) (UniProt E9BSI1); test: Leishmania donovani Ubiquitin Activating Enzyme (LdE1); type: functional; conditions: 30 µM
# T1 sequence (whole entry): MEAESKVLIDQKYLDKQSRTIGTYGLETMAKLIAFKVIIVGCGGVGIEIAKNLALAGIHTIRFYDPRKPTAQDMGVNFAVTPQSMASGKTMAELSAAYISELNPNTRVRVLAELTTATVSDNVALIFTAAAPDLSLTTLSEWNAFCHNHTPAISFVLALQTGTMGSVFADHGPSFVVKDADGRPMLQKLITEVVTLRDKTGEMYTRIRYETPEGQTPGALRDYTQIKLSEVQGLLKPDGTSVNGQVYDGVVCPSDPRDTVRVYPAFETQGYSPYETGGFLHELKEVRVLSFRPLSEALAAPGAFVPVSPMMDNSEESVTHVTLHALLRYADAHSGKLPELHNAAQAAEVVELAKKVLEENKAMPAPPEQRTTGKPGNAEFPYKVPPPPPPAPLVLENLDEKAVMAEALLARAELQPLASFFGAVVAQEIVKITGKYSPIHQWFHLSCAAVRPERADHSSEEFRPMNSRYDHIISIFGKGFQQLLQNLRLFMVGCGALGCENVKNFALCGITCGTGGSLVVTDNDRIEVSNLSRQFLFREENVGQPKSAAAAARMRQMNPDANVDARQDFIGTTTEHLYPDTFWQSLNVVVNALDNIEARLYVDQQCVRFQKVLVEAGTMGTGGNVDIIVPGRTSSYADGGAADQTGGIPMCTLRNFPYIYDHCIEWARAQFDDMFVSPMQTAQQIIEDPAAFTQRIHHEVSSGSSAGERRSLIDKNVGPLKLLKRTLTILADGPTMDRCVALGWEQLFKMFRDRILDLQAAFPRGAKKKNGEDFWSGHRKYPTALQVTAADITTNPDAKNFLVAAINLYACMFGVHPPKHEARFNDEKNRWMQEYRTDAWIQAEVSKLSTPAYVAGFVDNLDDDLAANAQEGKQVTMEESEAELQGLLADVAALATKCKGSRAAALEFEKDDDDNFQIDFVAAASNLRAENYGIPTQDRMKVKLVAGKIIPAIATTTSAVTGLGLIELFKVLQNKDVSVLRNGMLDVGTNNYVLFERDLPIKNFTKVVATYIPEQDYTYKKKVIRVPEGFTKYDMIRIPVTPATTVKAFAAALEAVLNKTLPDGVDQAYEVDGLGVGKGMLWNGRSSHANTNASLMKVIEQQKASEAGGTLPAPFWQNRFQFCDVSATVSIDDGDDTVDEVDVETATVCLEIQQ
# [3] = target: AMP-activated protein kinase, AMPK (Homo sapiens) (UniProt P54646+O43741+P54619+Q9UGJ0+Q9Y478+Q13131+Q9UGI9); test: AMP-dependent Kinase enzyme assay. An in vitro enzyme assay that detects ADP turnover that is directly proportional to AMPK activity. This uses naive AMPK that is activated during the assay with MK-8722; type: functional; conditions: 30 µM
# [4] = target: Sialic acid-binding Ig-like lectin 9 (Homo sapiens) (UniProt Q9Y336); test: Hs-Siglec9 ALPHAscreen SOP 20170721; conditions: 10 µM
# Sialic acid-binding Ig-like lectin 9 (Homo sapiens), sequence (Q9Y336 whole entry): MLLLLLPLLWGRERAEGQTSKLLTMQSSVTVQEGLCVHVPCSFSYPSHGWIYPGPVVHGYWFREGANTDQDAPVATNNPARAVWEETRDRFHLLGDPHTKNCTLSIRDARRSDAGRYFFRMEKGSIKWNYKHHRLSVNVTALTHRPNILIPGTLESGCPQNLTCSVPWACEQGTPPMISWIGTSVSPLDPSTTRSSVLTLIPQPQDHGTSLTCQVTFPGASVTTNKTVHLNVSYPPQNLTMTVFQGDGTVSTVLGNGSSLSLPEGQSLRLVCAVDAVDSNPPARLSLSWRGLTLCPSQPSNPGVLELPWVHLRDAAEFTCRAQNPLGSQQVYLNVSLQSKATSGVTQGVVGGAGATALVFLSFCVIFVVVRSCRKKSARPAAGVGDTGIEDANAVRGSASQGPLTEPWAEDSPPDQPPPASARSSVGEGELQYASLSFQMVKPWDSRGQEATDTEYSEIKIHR
# [5] = test system: Trypanosoma cruzi; test: Trypanosoma cruzi phosphomannomutase and mannose-1-phosphate guanylyltransferase assay; type: functional; conditions: 10 µM
# [6] = target: T2, Arginase-2, mitochondrial (Homo sapiens) (UniProt P78540); test: in vitro enzyme assay to detect the production of urea directly proportional to the activity of Arginase II; type: functional; conditions: 33.3 µM; further: in the data most compounds retested in dose-response had high values
# T2 sequence (whole entry): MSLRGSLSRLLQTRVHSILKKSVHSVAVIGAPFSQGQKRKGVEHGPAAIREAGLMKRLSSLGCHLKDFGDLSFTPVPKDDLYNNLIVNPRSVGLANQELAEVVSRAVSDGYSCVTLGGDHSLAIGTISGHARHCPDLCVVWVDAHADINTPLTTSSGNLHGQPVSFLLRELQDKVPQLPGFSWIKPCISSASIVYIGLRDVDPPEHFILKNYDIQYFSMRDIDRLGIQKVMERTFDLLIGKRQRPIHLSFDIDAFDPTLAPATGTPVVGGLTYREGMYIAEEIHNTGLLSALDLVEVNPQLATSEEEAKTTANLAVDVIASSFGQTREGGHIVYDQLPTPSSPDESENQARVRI
# [7] = target: T3, Proteasome subunit beta (Trypanosoma cruzi) (UniProt O96673); test: Trypanosoma cruzi proteasome chymotrypsin-like activity (TcProtChymo) assay.; further: in the data most compounds retested in dose-response had high values; type: functional; conditions: 9.37 µM
# T3 sequence (whole entry): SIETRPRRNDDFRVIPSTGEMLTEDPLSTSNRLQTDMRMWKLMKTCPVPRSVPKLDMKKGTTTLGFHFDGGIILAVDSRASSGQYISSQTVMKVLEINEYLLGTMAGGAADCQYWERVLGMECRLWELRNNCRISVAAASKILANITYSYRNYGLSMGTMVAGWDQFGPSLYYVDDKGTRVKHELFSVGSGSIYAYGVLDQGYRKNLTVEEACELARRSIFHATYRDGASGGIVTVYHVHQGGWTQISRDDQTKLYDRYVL
# [8] = organism: Homo sapiens; test: To identify inhibition of the IFN signalling (Jak-Stat) pathway via expression of an eGFP reporter gene under the control of an IFN-stimulated response element (ISRE) containing MxA promoter.; type: functional; conditions: 30 µM
# [9] = target: T4, Tyrosyl-tRNA synthetase, putative (Trypanosoma cruzi (strain CL Brener)) (UniProt Q4DSP6); test: Trypanosoma cruzi tyrosyl tRNA synthetase (TcYRS) _High Tyrosine SOP; type: functional; conditions: 30 µM; further: in the data most compounds retested in dose-response had high values
# T4 sequence (whole entry): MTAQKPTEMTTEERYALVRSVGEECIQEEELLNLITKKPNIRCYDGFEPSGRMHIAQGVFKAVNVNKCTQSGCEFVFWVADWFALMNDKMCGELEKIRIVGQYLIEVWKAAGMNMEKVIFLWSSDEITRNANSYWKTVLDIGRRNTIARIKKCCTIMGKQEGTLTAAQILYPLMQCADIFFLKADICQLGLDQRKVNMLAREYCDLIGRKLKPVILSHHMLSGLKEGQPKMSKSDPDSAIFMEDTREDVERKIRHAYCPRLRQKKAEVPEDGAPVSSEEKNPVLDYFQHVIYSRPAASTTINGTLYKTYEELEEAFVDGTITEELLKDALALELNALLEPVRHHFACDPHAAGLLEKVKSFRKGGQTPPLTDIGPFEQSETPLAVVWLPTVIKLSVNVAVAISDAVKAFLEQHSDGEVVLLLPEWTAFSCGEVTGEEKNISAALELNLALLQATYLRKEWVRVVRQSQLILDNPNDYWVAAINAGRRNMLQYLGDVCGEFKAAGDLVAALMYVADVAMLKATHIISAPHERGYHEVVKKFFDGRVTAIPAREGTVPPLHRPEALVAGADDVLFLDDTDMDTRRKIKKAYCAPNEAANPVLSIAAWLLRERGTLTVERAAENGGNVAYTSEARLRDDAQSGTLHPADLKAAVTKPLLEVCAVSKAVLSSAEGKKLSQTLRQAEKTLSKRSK
# [10] = target: T4, Tyrosyl-tRNA synthetase, putative (Trypanosoma cruzi (strain CL Brener)); test: Trypanosoma cruzi tyrosyl tRNA synthetase (TcYRS) SOP; type: functional; conditions: 30 µM
# [11] = target: Chromo domain-containing protein 1 (Saccharomyces cerevisiae (strain ATCC 204508 / S288c) (Baker's yeast)) (UniProt P32657); test: ScCHD-1 Enzyme Inhibition Assay; type: functional; conditions: 30 µM; further: in the data most compounds retested in dose-response had high values
# Chromo domain-containing protein 1 (Saccharomyces cerevisiae (strain ATCC 204508 / S288c) (Baker's yeast)), sequence (P32657 whole entry, the tested form may be a part): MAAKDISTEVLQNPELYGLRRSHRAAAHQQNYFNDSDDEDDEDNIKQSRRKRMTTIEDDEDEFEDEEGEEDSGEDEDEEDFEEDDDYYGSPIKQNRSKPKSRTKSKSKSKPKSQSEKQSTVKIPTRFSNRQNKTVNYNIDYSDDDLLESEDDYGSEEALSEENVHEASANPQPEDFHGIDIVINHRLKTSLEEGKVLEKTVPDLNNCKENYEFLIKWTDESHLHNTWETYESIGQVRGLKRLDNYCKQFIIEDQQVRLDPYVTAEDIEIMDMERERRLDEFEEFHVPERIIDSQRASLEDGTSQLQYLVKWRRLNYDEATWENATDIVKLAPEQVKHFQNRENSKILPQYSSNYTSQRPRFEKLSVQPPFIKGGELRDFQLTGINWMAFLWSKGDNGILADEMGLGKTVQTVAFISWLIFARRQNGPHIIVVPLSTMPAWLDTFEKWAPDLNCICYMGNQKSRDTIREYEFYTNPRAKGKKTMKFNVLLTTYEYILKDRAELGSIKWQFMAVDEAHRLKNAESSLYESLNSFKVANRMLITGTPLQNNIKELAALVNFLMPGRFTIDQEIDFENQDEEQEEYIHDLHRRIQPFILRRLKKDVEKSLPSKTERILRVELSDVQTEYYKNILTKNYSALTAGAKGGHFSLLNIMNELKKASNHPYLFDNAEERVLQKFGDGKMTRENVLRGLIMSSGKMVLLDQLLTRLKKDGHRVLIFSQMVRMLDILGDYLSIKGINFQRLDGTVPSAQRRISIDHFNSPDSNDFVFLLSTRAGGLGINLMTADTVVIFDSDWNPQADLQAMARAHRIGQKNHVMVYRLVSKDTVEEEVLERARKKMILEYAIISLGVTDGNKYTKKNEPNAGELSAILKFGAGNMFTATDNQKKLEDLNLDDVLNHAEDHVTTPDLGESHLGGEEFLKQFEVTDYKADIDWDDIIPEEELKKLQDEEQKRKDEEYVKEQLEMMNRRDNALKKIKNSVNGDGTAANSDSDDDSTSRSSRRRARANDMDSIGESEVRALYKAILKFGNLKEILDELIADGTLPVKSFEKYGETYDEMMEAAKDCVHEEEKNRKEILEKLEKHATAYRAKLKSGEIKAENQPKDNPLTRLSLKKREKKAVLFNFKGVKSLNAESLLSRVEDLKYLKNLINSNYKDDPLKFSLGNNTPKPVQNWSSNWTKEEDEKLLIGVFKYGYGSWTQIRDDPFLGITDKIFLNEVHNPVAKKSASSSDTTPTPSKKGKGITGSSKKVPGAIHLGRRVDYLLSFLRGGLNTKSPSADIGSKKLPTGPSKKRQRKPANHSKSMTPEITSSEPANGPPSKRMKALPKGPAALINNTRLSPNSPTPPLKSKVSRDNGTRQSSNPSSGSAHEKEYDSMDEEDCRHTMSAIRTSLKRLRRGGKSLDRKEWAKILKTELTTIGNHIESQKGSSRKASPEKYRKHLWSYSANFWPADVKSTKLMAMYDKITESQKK
Compound,Percent Effect [1],Percent Effect [2],Percent Effect [3],Percent Effect [4],Percent Effect [5],Percent Effect [6],Percent Effect [7],Percent Effect [8],Percent Effect [9],Percent Effect [10],Percent Effect [11]
c1ccc2sc(CN3CCOC(Cn4cccn4)C3)nc2c1 (configuration not stated),-6.08%,5.41%,-3.49%,1.12%,-4.06%,-2%,0%,24.4%,-0.493%,-8.64%,-0.731%
COC(=O)Cn1cccc(S(=O)(=O)N2CCC(C)CC2)c1=O,-2.33%,20%,-5.59%,-8.73%,2.75%,92.1%,14.8%,15.8%,2.12%,10.3%,-10.4%
OC(CN1CCN(c2ncccn2)CC1)c1cccc(F)c1 (configuration not stated),-2.83%,13.5%,-5.06%,19.1%,4.99%,16.6%,2.49%,20.5%,6.45%,16.1%,-5.42%
Cn1cc(CN2CCn3cc(CNC(=O)C4CCC4)nc3C2)cn1,-3.67%,5.33%,4.55%,2.73%,-0.386%,-31%,7.69%,0.15%,7.29%,12.5%,-8.18%
CC1(NC(=O)Cc2csc(C(C)(C)C)n2)CCS(=O)(=O)C1 (configuration not stated),-7.31%,19.2%,-17.7%,20.2%,9.01%,7.27%,13.7%,17.5%,4.3%,17.5%,-4.8%
Cc1ccc(C(CNCc2cnn(C(C)C)c2)N2CCOCC2)s1 (configuration not stated),-3.15%,-2.7%,-0.219%,-2.96%,-0.391%,-2.5%,11.1%,-8.39%,4.95%,1.22%,-6.03%
O=C(CCc1nccs1)N1CCCC(N2CCNC2=O)C1 (configuration not stated),-3.25%,11%,5.41%,-1.3%,-2.35%,5%,8.16%,4.48%,4.3%,10%,-4.2%
O=C(C1CCOCC1)N1CCc2ncnc(-c3ccc(F)cc3)c2CC1,-1.29%,2.67%,4.73%,2.72%,-1.35%,-2.33%,8.89%,-4.53%,0%,-2.5%,-3.02%
Cn1cc(C(=O)NC2CCN(C(=O)NCCSC(F)(F)F)CC2)cn1,-1.89%,13.9%,2.72%,2.15%,-1.13%,-0.215%,13%,8.82%,9.38%,17.7%,-19.9%
COc1ccc(CN2CCCC3(CCN(c4ccsc4)C3=O)C2)cc1 (configuration not stated),-1.81%,0%,5.65%,2.16%,-5.32%,3.96%,6.78%,21.2%,2.13%,3.85%,-0.303%
CCOCCCC(=O)NCc1cn2cc(Br)ccc2n1,-1.32%,7.89%,1.23%,-4.68%,-1.66%,0%,24.1%,-9.79%,6.38%,15.6%,-2.98%
O=C(NCCc1cccs1)[C@H]1CO[C@H]2CCNC[C@H]2C1,0.545%,13.5%,0.0792%,-4.42%,-4.99%,6.05%,19.4%,12.4%,1.08%,10.3%,-2.47%
COc1c(CNCc2cccc(Cn3ccnc3)c2)c(C)nn1C,-5.63%,21.6%,-15%,13.9%,5.38%,-11.2%,10.3%,37.8%,4.43%,18.5%,-10%
COCc1nc2n(n1)CCCC2Nc1nc(C2CC2)ns1 (configuration not stated),-2.6%,5.33%,-1.82%,23.5%,2.82%,16.1%,13.6%,-2.26%,4.92%,13.6%,-5.92%
CCOCC1CN(S(C)(=O)=O)Cc2ncn(CC3CC3)c21 (configuration not stated),-2.41%,13.5%,-8.53%,6.97%,3.81%,-1.24%,5.58%,-4.29%,6.45%,13.6%,-6.43%
COC(=O)c1cccc(OCCn2nc(-c3cccs3)oc2=O)c1,-3.91%,-5.41%,-4.63%,7.61%,-4.36%,-3.14%,1.44%,22.8%,-16.8%,-6.1%,3.23%
O=C(c1ccccc1-n1cccn1)N1CCCN(c2cccnn2)CC1,-2.4%,-15.6%,5.31%,10.5%,-0.294%,1.05%,9.46%,-6.03%,0.952%,9.41%,-13.5%
O=C1CC(c2cccs2)c2cnn(C3CCCC3)c2N1 (configuration not stated),-5.95%,-5.33%,6.01%,-6.09%,-6.13%,-4.69%,6.97%,10.9%,-2.73%,-6.17%,1.62%
CCS(=O)(=O)N1Cc2nccn2CC(Cn2nc(C)nc2C)C1 (configuration not stated),-2.08%,13.5%,-5.79%,32.6%,4.2%,19.6%,16.9%,-17.4%,5.38%,18.5%,-4.54%
O=C(NCc1cccnc1)C1CC(=O)N(CC2CC2)C1 (configuration not stated),-5.33%,15.6%,-0.688%,-14.6%,6.37%,-1.05%,17.7%,4.16%,4.76%,21.2%,-21.7%
Cn1cc(C(=O)N2C[C@@H]3COC[C@]3(COCc3cccnc3)C2)cn1,0.921%,13%,7.58%,1.08%,-4.83%,11%,17.4%,3.89%,0%,8.97%,-5.24%
Cc1ccc(N2CC3(CCN(c4nccs4)C3)C2)nn1,0.227%,2.74%,1.72%,6.68%,-0.794%,0.798%,14%,0.564%,5.21%,11.1%,0.982%
